# According to the supplement of paper PMC8728848:
# About 410 targets per protein were measured; listed, in parts, are those with the strongest signals and a random draw of the rest.
# B1: AT5G01260(PC)(40) (Arabidopsis thaliana), Q9LFB0 (protein)
# chain: MIGIGRTLTSSSPSKIILEDLPPGIYRYGTEIFTSVPRKTFHHIKFLRLDSAQSSRILKPVPLRSSSIKDSQVNVEDEEIEASNKTVRVRFQLRKECVFGEHFFIVGDDPVFGGLWDPETALPLNWSDGNVWTVDLDLPVGRLVEFKLLLKAQTGEILWQPGPNRALETWETNKTIRICEDWDNADLQMMIEEDFVPYTNISSIGSEDEDEVLGSVQQNSSVVAVENAGYVSDESAQNSSFSIQSEKTMEPSNGALTAREVIKEAMFTEEESPVLVPGLIPLSDLDNEQVEVINEGKAETFPEVDKKQEPKAERNKKAKVKAISLFEKSEQEAVKSVEQRQYNAVEEEQQRLETEPLGTPDVLFENDIQWGRRTLYKLLSNFRLF
# Tests used:
# Experiment in all cases: glycan array binding signal (z-score within array); higher = stronger binding
# Conditions in all cases: glycan notation: IUPAC condensed, linker removed
# [1] = biological target: Fuc(a1-2)Gal(b1-3)GalNAc(b1-3)Gal
# Outline: (§1)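 Negative Z-scores can be read as non-binding. The Z-score is calculated within each array and then averaged across arrays of one protein sequence at different concentrations or buffers and across linkers. Arrays, 3228 in all, were curated from the Consortium for Functional Glycomics database and kept only where the protein sequence was available.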
# [2] = biological target: Fuc(a1-2)Gal(b1-3)GlcNAc
# Outline: as §1
# [3] = biological target: Fuc(a1-2)Gal(b1-3)GlcNAc(b1-3)[Gal(b1-4)GlcNAc(b1-6)]Gal(b1-4)Glc
# Outline: as §1
# [4] = biological target: Fuc(a1-2)Gal(b1-4)GlcNAc(b1-3)Gal(b1-4)GlcNAc(b1-3)Gal(b1-4)GlcNAc
# Outline: as §1
# [5] = biological target: Fuc(a1-2)Gal(b1-4)[Fuc(a1-3)]GlcNAc
# Outline: as §1
# [6] = biological target: Fuc(a1-2)Gal(b1-4)[Fuc(a1-3)]GlcNAc(b1-2)[Fuc(a1-2)Gal(b1-4)[Fuc(a1-3)]GlcNAc(b1-4)]Man(a1-3)[Fuc(a1-2)Gal(b1-4)[Fuc(a1-3)]GlcNAc(b1-2)Man(a1-6)]Man(b1-4)GlcNAc(b1-4)GlcNAc
# Outline: as §1
# [7] = biological target: Fuc(a1-2)[Gal(a1-3)]Gal(b1-3)GlcNAc
# Outline: as §1
# [8] = biological target: Fuc(a1-2)[Gal(a1-3)]Gal(b1-4)GlcNAc(b1-2)Man
# Outline: as §1
# [9] = biological target: Fuc(a1-2)[Gal(a1-3)]Gal(b1-4)GlcNAc(b1-6)GalNAc
# Outline: as §1
# [10] = biological target: Fuc(a1-2)[GalNAc(a1-3)]Gal(b1-4)GlcNAc(b1-2)Man(a1-3)[Fuc(a1-2)[GalNAc(a1-3)]Gal(b1-4)GlcNAc(b1-2)Man(a1-6)]Man(b1-4)GlcNAc(b1-4)GlcNAc
# Outline: as §1
# [11] = biological target: Fuc(a1-2)[GalNAc(a1-3)]Gal(b1-4)GlcNAc(b1-6)GalNAc
# Outline: as §1
# [12] = biological target: Fuc(a1-2)[GalNAc(a1-3)]Gal(b1-4)[Fuc(a1-3)]GlcNAc(b1-3)GalNAc
# Outline: as §1
# [13] = biological target: Fuc(a1-3)[Gal(b1-4)]GlcNAc(b1-3)Gal(b1-3)[Fuc(a1-4)]GlcNAc
# Outline: as §1
# [14] = biological target: Fuc(a1-3)[Gal(b1-4)]GlcNAc(b1-3)Gal(b1-4)[Fuc(a1-3)]GlcNAc
# Outline: as §1
# [15] = biological target: Fuc(a1-3)[Gal(b1-4)]GlcNAc(b1-3)Gal(b1-4)[Fuc(a1-3)]GlcNAc(b1-3)Gal(b1-4)[Fuc(a1-3)]GlcNAc
# Outline: as §1
# [16] = biological target: Fuc(a1-3)[GalNAc(b1-4)]GlcNAc
# Outline: as §1
# [17] = biological target: Gal(a1-3)Gal(b1-3)[Fuc(a1-4)]GlcNAc(b1-2)Man(a1-3)[Gal(a1-3)Gal(b1-3)[Fuc(a1-4)]GlcNAc(b1-2)Man(a1-6)]Man(b1-4)GlcNAc(b1-4)GlcNAc
# Outline: as §1
# [18] = biological target: Gal(a1-3)Gal(b1-4)GlcNAc(b1-6)GalNAc
# Outline: as §1
# [19] = biological target: Gal(a1-3)GalNAc
# Outline: as §1
# [20] = biological target: Gal(a1-3)[Gal(a1-4)]Gal(b1-4)GlcNAc
# Outline: as §1
# [21] = biological target: Gal(a1-4)Gal(b1-4)Glc
# Outline: as §1
# [22] = biological target: Gal(b1-3)GalNAc(b1-4)Gal(b1-4)Glc
# Outline: as §1
# [23] = biological target: Gal(b1-3)GlcNAc(b1-2)Man(a1-3)[Gal(b1-3)GlcNAc(b1-2)Man(a1-6)]Man(b1-4)GlcNAc(b1-4)GlcNAc
# Outline: as §1
# [24] = biological target: Gal(b1-3)GlcNAc(b1-6)[Gal(b1-3)]GalNAc
# Outline: as §1
# [25] = biological target: Gal(b1-3)GlcNAc6S
# Outline: as §1
# [26] = biological target: Gal(b1-3)[Fuc(a1-4)]GlcNAc(b1-2)Man(a1-3)[Gal(b1-3)[Fuc(a1-4)]GlcNAc(b1-2)Man(a1-6)]Man(b1-4)GlcNAc(b1-4)[Fuc(a1-6)]GlcNAc
# Outline: as §1
# [27] = biological target: Gal(b1-3)[GlcNAc(b1-6)]GalNAc
# Outline: as §1
# [28] = biological target: Gal(b1-4)GalNAc(a1-3)[Fuc(a1-2)]Gal(b1-4)GlcNAc
# Outline: as §1
# [29] = biological target: Gal(b1-4)GlcNAc
# Outline: as §1
# [30] = biological target: Gal(b1-4)GlcNAc(b1-2)Man(a1-3)[GlcNAc(b1-2)Man(a1-6)]Man(b1-4)GlcNAc(b1-4)GlcNAc
# Outline: as §1
# [31] = biological target: Gal(b1-4)GlcNAc(b1-2)[Gal(b1-4)GlcNAc(b1-4)]Man(a1-3)[GlcNAc(b1-4)][Gal(b1-4)GlcNAc(b1-2)[Gal(b1-4)GlcNAc(b1-6)]Man(a1-6)]Man(b1-4)GlcNAc(b1-4)GlcNAc
# Outline: as §1
# [32] = biological target: Gal(b1-4)GlcNAc(b1-2)[Gal(b1-4)GlcNAc(b1-6)]Man(a1-6)[Gal(b1-4)GlcNAc(b1-2)Man(a1-3)]Man(b1-4)GlcNAc(b1-4)GlcNAc
# Outline: as §1
# [33] = biological target: Gal(b1-4)GlcNAc(b1-2)[Gal(b1-4)GlcNAc(b1-6)]Man(a1-6)[Gal(b1-4)GlcNAc(b1-2)Man(a1-3)]Man(b1-4)GlcNAc(b1-4)[Fuc(a1-6)]GlcNAc
# Outline: as §1
# [34] = biological target: Gal3S(b1-4)[Fuc(a1-3)]Glc6S
# Outline: as §1
# [35] = biological target: Gal6S(b1-3)GlcNAc6S
# Outline: as §1
# [36] = biological target: GalNAc(a1-3)GalNAc(b1-3)Gal(a1-4)Gal(b1-4)Glc
# Outline: as §1
# [37] = biological target: GalNAc(b1-3)Gal(a1-4)Gal(b1-4)GlcNAc
# Outline: as §1
# [38] = biological target: GalNAc(b1-3)Gal(a1-6)Gal(b1-4)Glc
# Outline: as §1
# [39] = biological target: GalNAc(b1-4)GlcNAc
# Outline: as §1
# [40] = biological target: GlcNAc(a1-4)Gal(b1-4)GlcNAc(b1-3)Gal(b1-4)Glc
# Outline: as §1
# [41] = biological target: GlcNAc(b1-2)Man(a1-3)[GlcNAc(b1-2)Man(a1-6)]Man(b1-4)GlcNAc(b1-4)GlcNAc
# Outline: as §1
# [42] = biological target: GlcNAc(b1-3)Gal(b1-4)GlcNAc(b1-3)Gal(b1-4)GlcNAc(b1-2)[GlcNAc(b1-3)Gal(b1-4)GlcNAc(b1-3)Gal(b1-4)GlcNAc(b1-6)]Man(a1-6)[GlcNAc(b1-3)Gal(b1-4)GlcNAc(b1-3)Gal(b1-4)GlcNAc(b1-2)Man(a1-3)]Man(b1-4)GlcNAc(b1-4)[Fuc(a1-6)]GlcNAc
# Outline: as §1
# [43] = biological target: GlcNAc(b1-4)[GlcNAc(b1-6)]GalNAc
# Outline: as §1
# [44] = biological target: GlcNAc6S(b1-3)Gal(b1-4)GlcNAc
# Outline: as §1
# [45] = biological target: Neu5Ac(a2-3)Gal
# Outline: as §1
# [46] = biological target: Neu5Ac(a2-3)Gal(b1-3)GlcNAc(b1-2)Man
# Outline: as §1
# [47] = biological target: Neu5Ac(a2-3)Gal(b1-3)[Neu5Ac(a2-6)]GalNAc
# Outline: as §1
# [48] = biological target: Neu5Ac(a2-3)Gal6S(b1-4)GlcNAc
# Outline: as §1
# [49] = biological target: Neu5Ac(a2-3)GalNAc
# Outline: as §1
# [50] = biological target: Neu5Ac(a2-6)Gal(b1-4)GlcNAc(b1-2)Man(a1-6)[Gal(b1-4)GlcNAc(b1-2)Man(a1-3)]Man(b1-4)GlcNAc(b1-4)GlcNAc
# Outline: as §1
# [51] = biological target: Neu5Ac(a2-6)Gal(b1-4)GlcNAc(b1-3)Gal(b1-4)GlcNAc(b1-2)Man(a1-3)[Neu5Ac(a2-6)Gal(b1-4)GlcNAc(b1-3)Gal(b1-4)GlcNAc(b1-2)Man(a1-6)]GalNAc
# Outline: as §1
# [52] = biological target: Neu5Ac(a2-6)Gal(b1-4)GlcNAc(b1-3)Gal(b1-4)[Fuc(a1-3)]GlcNAc(b1-3)Gal(b1-4)[Fuc(a1-3)]GlcNAc
# Outline: as §1
# [53] = biological target: Neu5Ac(a2-6)Gal(b1-4)GlcNAc(b1-3)[Neu5Ac(a2-6)Gal(b1-4)GlcNAc(b1-6)]GalNAc
# Outline: as §1
# [54] = biological target: Neu5Ac(a2-8)Neu5Ac(a2-8)Neu5Ac
# Outline: as §1
# [55] = biological target: Neu5Ac(b2-6)GalNAc
# Outline: as §1
# [56] = biological target: Neu5Gc(a2-3)Gal(b1-3)GlcNAc
# Outline: as §1
binder,measurement,setting,value
B1,glycan array binding signal (z-score),[1],-0.3
same,glycan array binding signal (z-score),[2],-0.85
same,glycan array binding signal (z-score),[3],-0.343
same,glycan array binding signal (z-score),[4],-0.994
same,glycan array binding signal (z-score),[5],-0.291
same,glycan array binding signal (z-score),[6],0.175
same,glycan array binding signal (z-score),[7],0.172
same,glycan array binding signal (z-score),[8],-0.675
same,glycan array binding signal (z-score),[9],-0.256
same,glycan array binding signal (z-score),[10],-0.648
same,glycan array binding signal (z-score),[11],-0.387
same,glycan array binding signal (z-score),[12],7.04
same,glycan array binding signal (z-score),[13],0.431
same,glycan array binding signal (z-score),[14],-0.975
same,glycan array binding signal (z-score),[15],1.89
same,glycan array binding signal (z-score),[16],1.78
same,glycan array binding signal (z-score),[17],0.054
same,glycan array binding signal (z-score),[18],-0.159
same,glycan array binding signal (z-score),[19],2.32
same,glycan array binding signal (z-score),[20],9.44
same,glycan array binding signal (z-score),[21],1.85
same,glycan array binding signal (z-score),[22],2.16
same,glycan array binding signal (z-score),[23],0.891
same,glycan array binding signal (z-score),[24],-0.659
same,glycan array binding signal (z-score),[25],0.146
same,glycan array binding signal (z-score),[26],0.147
same,glycan array binding signal (z-score),[27],0.411
same,glycan array binding signal (z-score),[28],-0.618
same,glycan array binding signal (z-score),[29],0.708
same,glycan array binding signal (z-score),[30],-0.702
same,glycan array binding signal (z-score),[31],-0.552
same,glycan array binding signal (z-score),[32],0.037
same,glycan array binding signal (z-score),[33],0.414
same,glycan array binding signal (z-score),[34],4.34
same,glycan array binding signal (z-score),[35],-0.529
same,glycan array binding signal (z-score),[36],-0.513
same,glycan array binding signal (z-score),[37],2.47
same,glycan array binding signal (z-score),[38],-0.39
same,glycan array binding signal (z-score),[39],8.76
same,glycan array binding signal (z-score),[40],-0.389
same,glycan array binding signal (z-score),[41],-0.443
same,glycan array binding signal (z-score),[42],0.144
same,glycan array binding signal (z-score),[43],0.541
same,glycan array binding signal (z-score),[44],1.26
same,glycan array binding signal (z-score),[45],-0.106
same,glycan array binding signal (z-score),[46],-0.011
same,glycan array binding signal (z-score),[47],-0.391
same,glycan array binding signal (z-score),[48],-0.571
same,glycan array binding signal (z-score),[49],-0.206
same,glycan array binding signal (z-score),[50],-0.165
same,glycan array binding signal (z-score),[51],0.243
same,glycan array binding signal (z-score),[52],-0.054
same,glycan array binding signal (z-score),[53],0.077
same,glycan array binding signal (z-score),[54],-0.58
same,glycan array binding signal (z-score),[55],-0.728
same,glycan array binding signal (z-score),[56],-0.145
